Data on 25 molecules can be found in PubChem BioAssay (Tox21).

A short description of test [1]: qHTS assay for small molecule agonists of the p53 signaling pathway (AID 651631; calls by dose curve; further: nearly all actives have a fitted effect of over 15% in size). Put shortly: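 Readout was fluorescence from the LiveBLAzer FRET substrate, applied for 2 h at room temperature after 16 h compound exposure at 37 °C. Cells were the p53RE-bla HCT-116 line, with beta-lactamase driven by p53 response elements.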
(Quantitative high-throughput screening tests each substance at several concentrations.)

The nature of test [2]: qHTS assay for small molecules that induce genotoxicity in human embryonic kidney cells expressing luciferase-tagged ATAD5 (AID 651632). Further: nearly all actives have a fitted effect of over 15% in size. Put shortly:
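Quantitative HTS in HEK293T expressing luciferase-tagged ATAD5, whose levels rise upon DNA damage. Exposure ran 16 hr at 37C and 5% CO2, with luminescence read 30 min after Amplite addition at room temperature.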

Test [3] can be described thus: qHTS assay for small molecule agonists of the p53 signaling pathway - cell viability (AID 651633; calls by dose curve; further: series mostly up to about 83 µM; nearly all actives have a fitted effect of over 30% in size). Summed up: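 p53RE-bla cells were treated with compound for 16 hours at 37 C. Cytotoxicity was then measured as CellTiter-Glo luminescence after 30 min at room temperature.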
Test [4] can be described thus: qHTS assay for small molecules that induce genotoxicity in human embryonic kidney cells expressing luciferase-tagged ATAD5 - cell viability (AID 651634; calls by dose curve; further: nearly all actives have a fitted effect of over 25% in size). Summed up: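 After 15.5 hr incubation with compound at 37C, 5% CO2, HEK293T ATAD5-luciferase cells received CellTiter-Fluor reagent; fluorescence intensity was quantified following 30 min at 37C.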
A short description of test [5]: qHTS assay for small molecule disruptors of the mitochondrial membrane potential - cell viability (AID 720634; calls by dose curve;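 further: human HepG2 liver cancer cells; series mostly up to about 83 µM; nearly all actives have a fitted effect of over 20% in size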). Put shortly:
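ATP-based luminescent viability readout (CellTiter-Glo, 30 min, room temperature) in HepG2 cells multiplexed with the m-MPI membrane potential dye; compound exposure lasted 1 hr at 37 C.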

Test [6] is described as follows: qHTS assay for small molecule disruptors of the mitochondrial membrane potential (AID 720635). Further: potency means the concentration at half of the fitted maximal effect. Put shortly:
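HepG2 cells exposed to compound 1 hr at 37C, then Mito-MPS dye 30 min. Ratio read of aggregate (540/590 nm) versus monomer (490/535 nm) fluorescence.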

Test [7] can be described thus: qHTS assay to test for compound auto fluorescence at 590 nm (red) in HepG2 cells (AID 720674). Summed up:
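Fluorescence at 590 nm emission following 540 nm excitation was recorded from HepG2 wells one hour after compound transfer, with DMSO-only wells as vehicle and Rose Bengal sodium equivalency as the scale.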

Test [8] is described as follows: qHTS assay to test for compound auto fluorescence at 535 nm (green) in HepG2 cells (AID 720675).
A short description of test [9]: qHTS assay to test for compound auto fluorescence at 460 nm (blue) in HEK293 cells (AID 720678). Summed up: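 HEK293 cells (2,000/well, medium with 10% dialyzed FBS) attached 4-5 hr, then exposed to compound overnight at 37C, 5% CO2. Blue fluorescence read at 405/460 nm, with triamterene as reference fluorophore.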
A short description of test [10]: qHTS assay to test for compound auto fluorescence at 590 nm (red) in HEK293 cells (AID 720679). Summed up: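 HEK293 cells (2,000/well, 10% dialyzed FBS) attached 4-5 hr, then dosed with compound or DMSO and incubated overnight at 37C, 5% CO2. Red fluorescence read at 540/590 nm, Rose Bengal sodium as reference fluorophore.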

Several values for one entry are separate records, joined by “and”; a condition that tells them apart may be missing. Equal values may be shown once. Unmarked numbers belong to inactive results. Results filed as inconclusive are left out. Activity calls are given as the source filed them. Unless noted, the call rests on the fitted dose curve; in most records, active means well fitted curve in the direction sought with a large enough effect in the repeat runs; inconclusive means weak or mixed curves; inactive means no such curve, though single readings can be large; an effect the other way counts as inactive or inconclusive.
On the % scale 0 is the no-effect control and ±100 the full control effect.

Consider `CC(C)NC(=O)c1ccccc1N`, for which the Potency result in test [1], in test [2], in test [3], in [4], in test [5] and in [6] was “inactive” in each case. The Potency entry in test [9] is “inactive”. Besides, the result in [7], in test [8] and in test [10] was inactive.

Regarding `C1CCN(CN2CCCCC2)CC1`, the Potency result in [1], in test [2], in test [3], in test [4], in [5] and in [6] was “inactive” each time. Also, the Potency result in test [9] is “inactive”. Also, the molecule was called inactive in test [7] and in test [10].

Turning to `Nc1ncnc2c1ncn2[C@@H]1O[C@H](CO)[C@@H](O)[C@H]1O`, the Potency result in test [1], in test [2], in test [3], in test [4], in test [5] and in test [9] was “inactive” in each case. Further, the outcome in [7], in [8] and in test [10] was inactive.

Regarding `CC(C)CCCCCCCOC(=O)c1ccc(C(=O)OCCCCCCCC(C)C)c(C(=O)OCCCCCCCC(C)C)c1`, the Potency entry in test [1], in [2], in test [3], in [4], in test [5] and in [6] was “inactive” each time. In addition, the Potency entry in test [9] is “inactive”. The molecule was classed as inactive in [7], in [8] and in test [10].

In the case of `CCc1cnc(C(=O)O)c(C(=O)O)c1`, the Potency result in test [1], in test [2], in test [3], in test [4], in [5] and in [6] was “inactive” in each case. Besides, in test [9], the Potency result was “inactive”. Besides, the result in [7], in test [8] and in test [10] was inactive.

For `CO[C@@H]1[C@@H](O[C@@H]2O[C@H](C)[C@@H](O[C@H]3C[C@@](C)(O)[C@@H](O)[C@H](C)O3)[C@H](N(C)C)[C@H]2O)[C@@H](CC=O)C[C@@H](C)[C@@H](O[C@@H]2CC[C@H](N(C)C)[C@@H](C)O2)/C=C/C=C/C[C@@H](C)OC(=O)C[C@H]1OC(C)=O`, the Potency result in test [1], in test [2], in test [3], in [4], in test [5] and in test [6] was “inactive” each time. Further, the Potency result in test [9] was “inactive”. Besides, the result in test [7] and in test [10] was inactive.

As to `CCCCCCCCCCCCCCCCCCCl`, the activation in test [1] is -2.7% [at 8.3 µM]; in test [2], 2.16% [at 8.08 µM]. Moreover, the activity change, negative = cytotoxicity was -0.103% [at 8.08 µM] in [3] and -4.97% [at 8.08 µM] in test [5]. For the same molecule, the activity, negative = cytotoxicity in [4] was -17.2% [at 8.08 µM]. In addition, the ratio activity, negative = MMP loss in test [6] is -5.25% [at 8.08 µM]. For the same molecule, the fluorescence, relative to Rose Bengal in [7] is -0.0738% [at 3.72 µM]. The fluorescence, % of fluorescein control in test [8] was 0.0105% [at 3.72 µM]. Further, the fluorescence, % of triamterene in test [9] was 0.0349% [at 3.72 µM]. The fluorescence, % of fluorescent control in test [10] is -0.145% [at 3.72 µM].

Take `CCCCCC1CCC(=O)O1` (stereo unspecified): the Potency entry in [1], in [2], in test [3], in test [4], in test [5] and in [6] was “inactive” in each case. The Potency entry in test [9] was “inactive”. Also, the molecule was classed as inactive in [7], in [8] and in test [10].

Regarding `CCc1ccc(C(=O)C(C)CN2CCCCC2)cc1` (stereo unspecified), the Potency result in test [1], in test [2], in test [3], in [4], in test [5] and in test [6] was “inactive” each time. For the same molecule, in test [9], the Potency entry is “inactive”. Further, the call in test [7], in test [8] and in [10] was inactive.

As for `CCCCCCCCCCCCCCCCN`, the Potency entry in test [1], in test [2], in [3], in test [4], in test [5] and in test [6] was “inactive” throughout. The Potency entry in test [9] is “inactive”. For the same molecule, the molecule was called inactive in test [7], in test [8] and in test [10].

For `O=C(O)c1ccccc1-n1cc(C(=O)O)c(=O)c2cc(Nc3c(F)cc(F)cc3Cl)c(Cl)cc21`, the Potency entry in test [1], in [2], in test [3], in test [4], in test [5] and in test [6] was “inactive” each time. For the same molecule, the Potency result in [9] is “inactive”. In addition, the call in [7], in test [8] and in test [10] was inactive.

With `O=c1[nH][nH]c2ccccc12`, the Potency entry in test [1], in test [2], in [3], in [4], in test [5] and in test [6] was “inactive” in each case. Also, the Potency entry in test [9] is “inactive”. Besides, the molecule was classed as inactive in test [7], in [8] and in test [10].

On to `CCCCCCCCS`, for which the Potency result in test [1], in [2], in test [3], in test [4], in [5] and in test [6] was “inactive” each time. Also, in [9], the Potency result is “inactive”. The result in [7], in test [8] and in test [10] was inactive.

Consider `COc1cccc([C@H](O)C2CCN(CCc3ccc(F)cc3)CC2)c1OC`, for which the Potency result in [1], in test [2], in test [3], in test [4], in test [5] and in test [9] was “inactive” each time. Besides, the molecule was called inactive in test [7], in test [8] and in test [10].

For `CC1=CC(=C(c2ccc(N)cc2)c2ccc(N)cc2)C=CC1=N`, the activation in test [1] was -1.72% [at 8.3 µM]. In addition, the Potency entry in test [2], in [3] and in [9] was “inactive” in each case. For the same molecule, the activity change, negative = cytotoxicity in test [5] was -6.69% [at 8.08 µM]. For the same molecule, the Potency in test [6] was 221 nM (active) and 55 nM (active). In addition, the result in test [7], in test [8] and in test [10] was inactive.

Take `COc1ccc(C(=O)Nc2ccccc2)cc1[N+](=O)[O-]`: the Potency result in [1], in test [2], in [3], in test [4] and in [9] was “inactive” each time. Moreover, the Potency in test [6] was 2.75 µM (active). For the same molecule, the result in test [7], in [8] and in test [10] was inactive.

For the molecule `CCCCCO`, the Potency entry in [1], in test [2], in test [3], in test [4], in test [5] and in [9] was “inactive” in each case. Further, the molecule was classed as inactive in [7], in test [8] and in test [10].

For `CCCC(=O)OCc1ccccc1`, the Potency entry in test [1], in [2], in test [3], in [4], in [5] and in test [9] was “inactive” in each case. Besides, the molecule was classed as inactive in test [7] and in [10].

Consider `CC1(C)C(=O)NC(=O)N1CO`, for which the Potency entry in test [1], in test [2], in test [3], in [5], in test [6] and in [9] was “inactive” each time. Moreover, the outcome in test [7], in test [8] and in test [10] was inactive.

Take `CC(=O)Nc1cccc(N)c1`: the Potency entry in [1], in test [2], in test [3], in [4], in test [5] and in [9] was “inactive” each time. The molecule was called inactive in test [7] and in test [10].

As for `CCCCCCCCCCCC(=O)OCC`, the Potency entry in [1], in test [2], in test [3], in test [5], in test [6] and in test [9] was “inactive” throughout. Besides, the molecule was called inactive in [7], in test [8] and in [10].

With `Cc1ccccc1CCO`, the Potency result in [1], in [2], in [3], in [4], in test [5] and in test [9] was “inactive” each time. In addition, the call in test [7], in [8] and in test [10] was inactive.

As for `CO[C@@H]1COCC[C@@H]1N[C@@H]1CC[C@@](C(=O)N2CCc3ncc(C(F)(F)F)cc3C2)(C(C)C)C1`, the Potency result in [1], in [2], in test [3], in [4], in [5] and in test [9] was “inactive” each time. Besides, the molecule was called inactive in test [7], in test [8] and in test [10].

With `Cc1cc(N)n(-c2ccccc2)n1`, the Potency entry in [1], in [2], in [3], in test [4], in test [5] and in test [9] was “inactive” throughout. Moreover, the result in [7], in test [8] and in [10] was inactive.

Consider `CCOC(=O)CC(O)(CC(=O)OCC)C(=O)OCC`, for which the Potency entry in [1], in test [2], in test [3], in test [4] and in test [9] was “inactive” each time. For the same molecule, the molecule was called inactive in [7] and in test [10].
